Assay [1] can be described thus: NCI Yeast Anticancer Drug Screen. Data for the rad50 strain (AID 155).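 Note: 0% = growth of vehicle-only cultures of the same strain.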 The note with it: S. cerevisiae rad50 strain growth inhibition, active compounds read high. A digest of the protocol:
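Inhibition values express reduced yeast growth in compound-treated cultures relative to vehicle-treated controls.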

Assay [2] in a line: NCI Yeast Anticancer Drug Screen. Data for the mec2-1 strain (AID 157). The following applies: S. cerevisiae mec2-1 strain, active compounds read high. An outline of the steps:
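Strain: mec2-1 (DNA repair/cell cycle alteration). Compound exposure, then growth measured; inhibition expressed relative to vehicle.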

A short description of assay [3]: NCI Yeast Anticancer Drug Screen. Data for the sgs1 mgt1 strain (AID 161).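 Note: 0% = growth of cultures given vehicle only.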 The following applies: S. cerevisiae sgs1 mgt1 strain, active compounds read high. A digest of the protocol: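 Mutant yeast exposed to compound; growth scored against vehicle-only wells.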
Assay [4] can be described thus: NCI Yeast Anticancer Drug Screen. Data for the cln2 rad14 strain (AID 165).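 Note: 0% = growth equal to vehicle treated cultures.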 The note with it: S. cerevisiae cln2 rad14 strain, active compounds read high. A digest of the protocol:
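Compounds are applied to the cln2 rad14 yeast strain, and growth is then compared with that of vehicle-treated cultures to give inhibition.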

Assay [5] in a line: NCI Yeast Anticancer Drug Screen. Data for the bub3 strain (AID 167). The note with it: S. cerevisiae bub3 mutant strain, active compounds read high. A digest of the protocol: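 Steps: expose the mutant yeast strain to compound; grow alongside vehicle-treated cultures; measure growth; express inhibition against the vehicle cultures.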
Assay [6] in a line: NCI Yeast Anticancer Drug Screen. Data for the mlh1 rad18 strain (AID 175). The note with it: S. cerevisiae mlh1 rad18 strain growth inhibition, active compounds read high. A digest of the protocol:
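Read-out is yeast growth inhibition, calculated against vehicle-only controls. The compound was applied to a strain engineered with DNA damage repair alterations.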

Setting [7] is: at 5.0 µM (retest, dose inferred, filed as 0.5).
Where [8] appears, read: at 50.0 µM (retest, dose inferred, filed as 5.0).

Each structure is given as a SMILES string. This is part of a sample that, as a whole, favours compounds with a hit. Of some 79,000 tested, about 15% had one in any assay. A number with no mark means an inactive call. Calls of active or inactive are those of the source. Cut-off read from the data, not from the text of the source: active = growth inhibition above about 70%; inactive = the rest.

Consider `CC(/C=C/C(O)=C1/C(=O)CNC1=O)=C\[C@@H](C)[C@H]1O[C@@]2(C)O[C@H](C(=O)[C@@H]3O[C@@]32C)[C@@H]1C`, for which the growth inhibition was 98% (active) in assay [1] (setting [7]); 99% (active) in assay [1] (setting [8]); 91.8% (active) in assay [1] (at 50.0 µM); 99% (active) in assay [2] (setting [7]); 99% (active) in assay [2] (setting [8]); 94.5% (active) in assay [2] (at 50.0 µM). Moreover, the growth inhibition in assay [3] (setting [7]) was 98% (active); in assay [3] (setting [8]) it was 98% (active); in assay [3] (at 50.0 µM), 94.2% (active); in assay [4] (setting [7]), 97% (active); in assay [4] (setting [8]), 95% (active); in assay [4] (at 50.0 µM) it was 90.8% (active). Also, the growth inhibition was 98% (active) in assay [5] (setting [7]); 99% (active) in assay [5] (setting [8]); 93.4% (active) in assay [5] (at 50.0 µM); 98% (active) in assay [6] (setting [7]); 98% (active) in assay [6] (setting [8]); 90.3% (active) in assay [6] (at 50.0 µM).

As to `COc1cc(C(c2cc3c(cc2O)OCO3)N2CCN(C(c3cc(OC)c(OC)c(OC)c3)c3cc4c(cc3O)OCO4)CC2)cc(OC)c1OC` (centres undefined), the growth inhibition is -2% in assay [1] (setting [7]); 69% in assay [1] (setting [8]); 23.6% in assay [1] (at 50.0 µM); -1% in assay [2] (setting [7]); 74% (active) in assay [2] (setting [8]); 32.9% in assay [2] (at 50.0 µM). Moreover, the growth inhibition in assay [3] (setting [7]) is -5%; in assay [3] (setting [8]), 88% (active); in assay [3] (at 50.0 µM), 28.6%; in assay [4] (setting [7]) it was -6%; in assay [4] (setting [8]) it was 93% (active); in assay [4] (at 50.0 µM), -35%. Also, the growth inhibition in assay [5] (setting [7]) is -2%; in assay [5] (setting [8]), 91% (active); in assay [5] (at 50.0 µM), 6.55%; in assay [6] (setting [7]), 2%; in assay [6] (setting [8]), 86% (active); in assay [6] (at 50.0 µM), 64.1%.

For `CC(C)(N)COB(c1ccccc1)c1ccccc1`, the growth inhibition in assay [1] (setting [7]) was 10%; in assay [1] (setting [8]) it was 99% (active); in assay [1] (at 50.0 µM), 99.7% (active); in assay [2] (setting [7]) it was -5%; in assay [2] (setting [8]), 99% (active); in assay [2] (at 50.0 µM), 99.8% (active). Further, the growth inhibition in assay [3] (setting [7]) is -1%; in assay [3] (setting [8]), 99% (active); in assay [3] (at 50.0 µM), 99.8% (active); in assay [4] (setting [7]) it was 0%; in assay [4] (setting [8]), 99% (active); in assay [4] (at 50.0 µM), 99.5% (active). In addition, the growth inhibition in assay [5] (setting [7]) is -4%; in assay [5] (setting [8]), 98% (active); in assay [5] (at 50.0 µM), 99.8% (active); in assay [6] (setting [7]), -7%; in assay [6] (setting [8]), 99% (active); in assay [6] (at 50.0 µM) it was 99.5% (active).

Consider `CC1(C)CC(=O)C2=C(C1)Nc1ccccc1CC2c1c[nH]c2ccccc12` (centres undefined), for which the growth inhibition in assay [1] (setting [7]) is -6%; in assay [1] (setting [8]) it was 77% (active); in assay [1] (at 50.0 µM) it was -7.2%; in assay [2] (setting [7]), -1%; in assay [2] (setting [8]) it was 85% (active); in assay [2] (at 50.0 µM), 3.35%. For the same compound, the growth inhibition in assay [3] (setting [7]) was -8%; in assay [3] (setting [8]), 68%; in assay [3] (at 50.0 µM), 5.35%; in assay [4] (setting [7]) it was -62%; in assay [4] (setting [8]), 82% (active); in assay [4] (at 50.0 µM), 52.2%. Also, the growth inhibition in assay [5] (setting [7]) is -4%; in assay [5] (setting [8]) it was 68%; in assay [5] (at 50.0 µM), 10.8%; in assay [6] (setting [7]) it was 0%; in assay [6] (setting [8]) it was 84% (active); in assay [6] (at 50.0 µM) it was 0%.

Regarding `Nc1c(-c2ccc(Cl)cc2)[n+]([O-])c2ccccc2[n+]1[O-]`, the growth inhibition in assay [1] (setting [7]) was -16%; in assay [1] (setting [8]), 4%; in assay [1] (at 50.0 µM) it was 19.2%; in assay [2] (setting [7]) it was -8%; in assay [2] (setting [8]), -10%; in assay [2] (at 50.0 µM) it was 13.2%. In addition, the growth inhibition in assay [3] (setting [7]) is 1%; in assay [3] (setting [8]) it was -10%; in assay [3] (at 50.0 µM), 34.4%; in assay [4] (setting [7]) it was 24%; in assay [4] (setting [8]), 11%; in assay [4] (at 50.0 µM), 47.7%. The growth inhibition in assay [5] (setting [7]) was -3%; in assay [5] (setting [8]), 11%; in assay [5] (at 50.0 µM) it was 8.45%; in assay [6] (setting [7]) it was 15%; in assay [6] (setting [8]), 6%; in assay [6] (at 50.0 µM) it was 37.2%.

On to `CC(C)(c1ccc(OC#N)cc1)c1ccc(OC#N)cc1`, for which the growth inhibition in assay [1] (setting [7]) was 21%; in assay [1] (setting [8]) it was 78% (active); in assay [1] (at 50.0 µM), 66%; in assay [2] (setting [7]), -23%; in assay [2] (setting [8]), 87% (active); in assay [2] (at 50.0 µM), 53.4%. The growth inhibition was 4% in assay [3] (setting [7]); 40% in assay [3] (setting [8]); 79.5% (active) in assay [3] (at 50.0 µM); 23% in assay [4] (setting [7]); 88% (active) in assay [4] (setting [8]); 61.4% in assay [4] (at 50.0 µM). The growth inhibition in assay [5] (setting [7]) is 1%; in assay [5] (setting [8]) it was 95% (active); in assay [5] (at 50.0 µM), 25%; in assay [6] (setting [7]) it was -14%; in assay [6] (setting [8]), 59%; in assay [6] (at 50.0 µM) it was 47%.

Regarding `CC(C)/C(Cl)=N\OC(=O)Nc1cccc(F)c1`, the growth inhibition is 14% in assay [1] (setting [7]); 65% in assay [1] (setting [8]); -5.85% in assay [1] (at 50.0 µM); -7% in assay [2] (setting [7]); 45% in assay [2] (setting [8]); 63% in assay [2] (at 50.0 µM). In addition, the growth inhibition in assay [3] (setting [7]) was -6%; in assay [3] (setting [8]), 96% (active); in assay [3] (at 50.0 µM), 82.9% (active); in assay [4] (setting [7]), 41%; in assay [4] (setting [8]) it was 28%; in assay [4] (at 50.0 µM), 25.9%. Further, the growth inhibition is -13% in assay [5] (setting [7]); 82% (active) in assay [5] (setting [8]); 69.7% in assay [5] (at 50.0 µM); -3% in assay [6] (setting [7]); 28% in assay [6] (setting [8]); 50.8% in assay [6] (at 50.0 µM).

Turning to `S=C(N/N=C1/CCCC/C1=N/NC(=S)N1CCOCC1)N1CCOCC1`, the growth inhibition was 38% in assay [1] (setting [7]); 96% (active) in assay [1] (setting [8]); 90.1% (active) in assay [1] (at 50.0 µM); 33% in assay [2] (setting [7]); 99% (active) in assay [2] (setting [8]); 93.7% (active) in assay [2] (at 50.0 µM). For the same compound, the growth inhibition in assay [3] (setting [7]) was 40%; in assay [3] (setting [8]) it was 99% (active); in assay [3] (at 50.0 µM), 91.4% (active); in assay [4] (setting [7]) it was 32%; in assay [4] (setting [8]) it was 98% (active); in assay [4] (at 50.0 µM) it was 91.2% (active). Besides, the growth inhibition in assay [5] (setting [7]) is 51%; in assay [5] (setting [8]), 99% (active); in assay [5] (at 50.0 µM), 91% (active); in assay [6] (setting [7]), 41%; in assay [6] (setting [8]), 97% (active); in assay [6] (at 50.0 µM) it was 91.2% (active).

(Values after PubChem BioAssay (NCI).)
